From PubChem BioAssay AID1851 (National Center for Advancing Translational Sciences (NCATS), 2009)
The campaign covered roughly 16,000 compounds. About 5,100 (32%) were called active. Roughly 25% stayed inconclusive and do not appear here. Some of the results follow. Values without a mark were called inactive. Calls follow the shape of the dose curve; as a rule, active = well fitted curve in the direction sought with a large enough effect; inconclusive = small, poorly fitted or top-dose-only effect, or effect the other way; inactive = no such curve, though single readings can be large or run the other way.

molecular target: Cytochrome P450 3A4 (Homo sapiens) (UniProt P08684); test: Cytochrome panel assay with activity outcomes; details: recombinant CYP, pro-luciferin dealkylation, luminescence, p450-cyp3a4; series mostly up to 57.1 µM; activity, negative = inhibition: at the top concentration
Sequence (P08684 whole entry, looked up): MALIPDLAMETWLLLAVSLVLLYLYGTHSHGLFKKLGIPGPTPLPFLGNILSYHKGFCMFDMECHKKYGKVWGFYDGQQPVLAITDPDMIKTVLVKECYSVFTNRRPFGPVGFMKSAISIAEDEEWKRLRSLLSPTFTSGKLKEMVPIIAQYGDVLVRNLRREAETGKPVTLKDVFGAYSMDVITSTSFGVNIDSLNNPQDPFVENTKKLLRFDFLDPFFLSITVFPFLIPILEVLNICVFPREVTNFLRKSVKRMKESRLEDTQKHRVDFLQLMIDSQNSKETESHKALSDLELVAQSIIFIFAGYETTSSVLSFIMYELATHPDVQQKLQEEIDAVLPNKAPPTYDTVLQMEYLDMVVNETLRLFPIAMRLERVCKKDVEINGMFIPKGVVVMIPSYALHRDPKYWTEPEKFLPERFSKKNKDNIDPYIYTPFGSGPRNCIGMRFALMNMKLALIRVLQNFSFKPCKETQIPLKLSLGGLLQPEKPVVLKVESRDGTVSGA
% is scaled to controls: 0 for no effect and ±100 for the full control effect.

Structure (SMILES)	activity, negative = inhibition	AC50
CCCCCSc1nnc(C)c(=O)[nH]1	1.88%	–
COc1cccc(Cn2c(=O)c(-c3cccs3)nc3cnc(N4CCNCC4)nc32)c1	–	15.8 µM (active)
Cc1ccc(NC(=O)c2cc(N3C(=O)C4CC=CCC4C3=O)ccc2N2CCOCC2)cc1Cl (centres undefined)	–	12.6 µM (active)
Cc1ccc(C(=O)N/N=C/c2ccc(S(=O)(=O)O)o2)c(Cl)c1	8.51%	–
CN(C)c1ccc(-c2ccc3ncnc(N4CCNCC4)c3c2)cc1	–	20 µM (active)
Cn1c(N)c(C(=O)CSc2ccc3c(c2)OCCO3)c(=O)n(C)c1=O	–	5.62 µM (active)
CCc1ccccc1NC(=S)NCc1ccc2c(c1)OCO2	–	4.47 µM (active)
Nc1nc2c(C(=O)NCc3cccs3)nnn2c2cccc(Cl)c12	-1.06% [at 11.4 µM]	–
CSC1=N/C(=C\c2ccc(Br)o2)C(=O)S1	-3.65% [at 11.4 µM]	–
Cc1ccc(S(=O)(=O)c2nc(S(=O)(=O)c3ccc(C)cc3)c(NCc3ccco3)s2)cc1	–	3.55 µM (active)
COc1ccc(-c2nc3c([nH]2)c(=O)n(C)c(=O)n3C)c(OC)c1	–	1.58 µM (active)
N#Cc1cccc(NC(=O)N2CC3(CCN(C(=O)c4ccco4)CC3)C2)c1	-26.1%	–
COc1ccc(CNCCC(c2ccc(OC(C)C)cc2)C(C)C)cc1OC (centres undefined)	–	1.41 µM (active)
O=C(N/N=C/c1ccc2c(c1)OCO2)/C(=C/c1ccc2c(c1)OCO2)NC(=O)c1ccccc1	–	1.12 µM (active)
C[C@H]1CC[C@H]2C(=O)N[C@H](Cc3ccccc3)C(=O)N2[C@@H]1c1ccccc1	–	2.51 µM (active)
CCOC(=O)C1=C(COc2ccc(F)cc2Cl)NC(=O)NC1c1cc(C)ccc1C (centres undefined)	–	6.31 µM (active)
CCOc1c2ccc(C(=O)NC3CCCc4ccccc43)cc2nn1C (centres undefined)	-21%	–
CCc1c(C)sc(NC(=O)OC)c1C(N)=O	–	inactive
COc1ccc(-c2coc3cc4oc(=O)cc(C)c4cc23)cc1F	-6.07%	–
C/C(=N\Nc1nnc(C)c(=O)[nH]1)C(=O)O	-10%	–
CSc1ccc(C#N)cc1NC(=O)c1cccc(Cl)c1	–	25.1 µM (active)
CC(C)n1nnnc1SCC(=O)NCc1ccc2c(c1)OCO2	–	0.891 µM (active)
CC(Sc1nnc(C(C)N(C)C)n1-c1ccc(Cl)cc1)C(=O)Nc1ccc2c(c1)OCO2 (centres undefined)	–	0.891 µM (active)
Cc1cccc(NC(=O)CCCN2C(=O)c3cccc4cccc(c34)C2=O)c1	–	2.24 µM (active)

Structure (SMILES)	activity, negative = inhibition	AC50
CCOC(=O)COc1c(C=O)cc(Br)cc1OC	-7.04%	–
CCOC(=O)C(C)CC(C)C(=O)N1CCOCCN(C(=O)C(C)CC(C)C(=O)OCC)CCOCC1 (centres undefined)	–	11.2 µM (active)
Cc1noc(C)c1-c1cncnc1NCc1ccccc1	–	2 µM (active)
CS(=O)(=O)N1CCN(c2ccc(C(=O)NC3C4CC5CC(C4)CC3C5)cc2[N+](=O)[O-])CC1 (centres undefined)	-25.7%	–
O=C(CN(c1ccccc1)S(=O)(=O)c1ccccc1)NCCSCc1ccco1	–	14.1 µM (active)
Cc1cc(C)c2c(=O)[nH]c(SCC(=O)N(C)C)nc2n1	-16.7%	–
C=C1c2cccc(O)c2C(O)=C2C(=O)[C@@]3(O)C(O)=C(C(N)=O)C(=O)[C@@H](N(C)C)[C@@H]3[C@@H](O)[C@H]12	-10.9% [at 25.6 µM]	–
CC(=O)NC(Cc1ccc(F)cc1)C(=O)O (centres undefined)	6.9%	–
COc1ccc(OC)c(C2N(c3cc(C)on3)C(=O)C3CCCN32)c1 (centres undefined)	-29.9%	–
CC(C)(C[C@@]1(C)NC(=O)NC1=O)OCc1ccccc1	-6.17% [at 11.4 µM]	–
CSc1c(-c2ccccc2)nc2ccc(Cl)cc2c1C(=O)O	7.66%	–
CCc1ccc(N/C(SCc2ccccc2C)=C(/C#N)C(=O)NCc2ccco2)cc1	–	6.31 µM (active)
CN(CCO)c1nc(N)c2c(N)nc3c(c2c1C#N)CC(=O)N3C1CCCC1	–	10 µM (active)
CCC(C)c1ccc(Nc2ncccc2C#N)cc1 (centres undefined)	-6.67% [at 2.29 µM]	–
COC(=O)c1cc(OC)c(OC)cc1NC(=O)CSc1ccc(C)cc1	–	1.58 µM (active)
CC[N+](CC)(CC)CCOc1cccc(OCC[N+](CC)(CC)CC)c1OCC[N+](CC)(CC)CC	5.02%	–
OC[C@H]1O[C@H](n2cnc3c(NC4CCCC4)nc(Cl)nc32)[C@@H](O)[C@@H]1O	1.81%	–
Cn1cc(C(=O)N/N=C/C(Br)=C\c2ccccc2)ccc1=O	-21.8%	–
O=C(O)c1c[nH]c2cc(OCc3ccccc3)ccc2c1=O	-10.2% [at 11.4 µM]	–
CCCCc1cc2ccccc2c(OCCN(C)C)n1	-17.9% [at 25.6 µM]	–
Cc1ccc(NC(=S)N2CCN(CCN3C(=O)c4cccc5cccc(c45)C3=O)CC2)cc1	–	4.47 µM (active)
COCC(=O)N1CCC2(CCCN(Cc3ccccc3OC)C2)CC1	-17.4%	–
O[C@]1(c2ccccc2)c2ccccc2NC2=NCCN21	3.31% [at 11.4 µM]	–
COc1ccc(-c2cc(C(F)(F)F)n3nc(C(=O)N4CCCCC4)cc3n2)cc1	–	14.1 µM (active)

Structure (SMILES)	activity, negative = inhibition	AC50
CC(C)n1nnnc1SCC(=O)c1ccc2c(c1)OCCO2	-28.3%	–
CCCCN(CC)C(=O)Cc1ccccc1OC	–	15.8 µM (active)
C=C1C=C(Br)C2(OCCCO2)[C@H]2OC12 (some centres undefined)	-14.7% [at 11.4 µM]	–
CC1CCC(NC(=O)CC(C)(C)Cc2nc3ccccc3c(=O)[nH]2)CC1 (centres undefined)	13.9%	–
CO[C@@H]1COC(=O)C/C=C\[C@@H](C)[C@H](OC)COC(=O)[C@@H](C)COC(=O)C/C=C\[C@H]1C	-12.1% [at 11.4 µM]	–
CCN(CC)CC#CCC(C)(c1ccccc1)c1ccccc1	-27.1% [at 2.29 µM]	–
Cc1c(C(=O)NN2CCN(C)CC2)cccc1[N+](=O)[O-]	-3.79%	–
N[C@@H](Cc1ccccc1)C(=O)O	-6.07% [at 11.4 µM]	–
Cc1cc(NC(=O)C2=C(O)c3ccccc3S(=O)(=O)N2C)no1	-4.95% [at 25.6 µM]	–
Cc1ccc(C2CC2C(=O)NN)cc1 (centres undefined)	–	7.94 µM (active)
COc1cc(C(=O)NCCC(C)C)c([N+](=O)[O-])cc1OC	–	15.8 µM (active)
Nc1[nH]n2c(=O)c3c(nc2c1N=Nc1ccccc1)CCCC3	–	5.01 µM (active)
CN(C)c1ncnc2ccc(-c3cccnc3)cc12	–	1 µM (active)
O=S(=O)(c1ccccc1)N1CN2CN(C1)CN(S(=O)(=O)c1ccccc1)C2	-1.65% [at 11.4 µM]	–
CCCCNC(=O)NC1C(NC(=O)NCCCC)N(C)C(=O)N1C (centres undefined)	-6.75%	–
Cc1ccccc1NC(=O)CSc1nnc(-c2ccccc2)n1-c1ccccc1	–	3.55 µM (active)
O=c1c2ccccc2nc2n1CCC2	-1.04%	–
COc1ccc(N(CC(=O)NCc2cccc(OC)c2)S(=O)(=O)c2c(C)noc2C)cc1	–	1.78 µM (active)
COC(=O)c1[nH]c2ccc(Br)cc2c1NC(=O)CN1CCCc2ccccc21	-23.9% [at 2.29 µM]	–
CC(=O)c1cc(C#N)c(Oc2ccc(F)cc2)nc1C	-27.3%	–
CN(C)[C@H]1C(=O)C(C(=O)NCN2CCCC2)=C(O)[C@]2(O)C(=O)C3=C(O)c4c(O)cccc4[C@](C)(O)[C@H]3C[C@H]12	-6.5% [at 11.4 µM]	–
CCn1c(COc2ccccc2)nnc1SCC(=O)Nc1cc(OC)ccc1OC	–	10 µM (active)
CCN(CC)C(=O)C1=C(C)NC(=S)NC1c1cn(-c2ccccc2)nc1-c1ccc(Cl)cc1 (centres undefined)	–	7.08 µM (active)
O=C(CCc1nc(-c2ccccc2)no1)NCCc1ccccc1	-16.7%	–

Structure (SMILES)	activity, negative = inhibition	AC50
C/C(CCC(=O)OC[C@@H]1O[C@H](C#Cc2ccccc2)C=C[C@@H]1Oc1ccc(C)cc1)=N/OC[C@@H](O)COCc1ccco1	–	3.16 µM (active)
CNC(=O)[C@H](C)[C@H]1C[C@]1(C)[C@H](NC(=O)OCc1ccccc1)c1ccccc1	–	2 µM (active)
CC(=O)C[C@H](O)[C@@H](NC(=O)OC(C)(C)C)C(C)C	-26.2% [at 11.4 µM]	–
CC(C)OC(=O)c1nnn(-c2nonc2N)c1CSc1ccccn1	–	0.398 µM (active)
Cc1ccc(NC2=NC(c3ccccc3)n3c(nc(C)cc3=O)N2)c(C)c1 (centres undefined)	–	14.1 µM (active)
O=C(CCNS(=O)(=O)c1ccc2c(c1)CCC(=O)N2)NCc1ccc2c(c1)OCO2	–	1.41 µM (active)
Cc1c(Br)c([N+](=O)[O-])nn1CC(=O)NCc1ccccn1	5.47%	–
O=C(NC(=S)Nc1nc(-c2ccc(Br)cc2)cs1)c1cccnc1	-14.3% [at 2.29 µM]	–
O=C(O)C1C2CCC(C2)C1C(=O)NCc1ccco1 (centres undefined)	6.72%	–
C[C@H](O/N=C1/[C@H]2O[C@@H]2[C@@H](O)[C@H]2[C@H]1CCn1c(=O)n(-c3ccccc3)c(=O)n12)c1cn([C@H]2COC[C@H]2O)nn1	-7.71% [at 11.4 µM]	–
O=c1c(-c2cccc(Cl)c2)nc2cncnc2n1Cc1ccccc1	-22.5%	–
COc1ccc(NC(=O)c2ccc(C)cc2Cl)c([N+](=O)[O-])c1	–	20 µM (active)
CCNC(=O)COC(=O)c1cc(=O)[nH]c2ccccc12	15.8%	–
CCOC(=O)c1ccc(NC(=O)C2(c3ccc(OC)cc3)CCOCC2)cc1	-2.41% [at 2.29 µM]	–
COCc1nnc(NC(=O)c2ccc(S(=O)(=O)N3CCCCCC3)cc2)o1	-17.3%	–
CCCNC1CCS(=O)(=O)C1 (centres undefined)	-7.29%	–
O=c1c2ccccc2c(-c2ccccc2)nn1Cc1ccc(Cl)cc1	–	17.8 µM (active)
COc1ccc2[nH]cc(CCNc3ncncc3-c3ccccc3C)c2c1	–	0.316 µM (active)
Cn1c(-c2sc(=S)n(-c3ccccc3)c2N)nc2ccccc21	–	4.47 µM (active)
O=C(O)C1CC2(C1)CC(C(=O)O)C2 (centres undefined)	5.16% [at 11.4 µM]	–
Cc1cccc(CCNc2nc3ccccc3n3nnnc23)c1	-16.1%	–
COc1ccc(C(C(=O)NC2CCCCC2)N2CCC3(CC2)OCCO3)cc1 (centres undefined)	–	4.47 µM (active)
